In the library only some 4.1% were active in any assay of this set; here they are far more common.
Autofluor counter – counter-screen for toxin protease inhibitors: compound fluorescence; compound autofluorescence counterscreen, microsphere flow cytometry; hits give high values; fluorescence intensity (test concentration not listed); hit rate 3.1% among 360,000; in the data active = fluorescence intensity above about 16000; inconclusive = no clear call, values can overlap the other calls
Anthrax LF prot – inhibitors of Bacillus anthracis lethal factor protease | multiplex microsphere protease cleavage assay, LF | inhibition, % at 10 µM | hit rate 0.12% among 360,000; also: plate controls were buffer without enzyme for full effect and enzyme alone for no effect
BoNT A protease – BoNT A light chain protease inhibition; inhibition, % at 10 µM; AID 588499; hit rate 0.17% among 360,000; multiplex microsphere protease substrate cleavage, flow cytometry; also: plate controls were buffer without enzyme for full effect and enzyme alone for no effect
VHR inh abs – blocks human VHR1 dual specificity phosphatase. P51452. recombinant VHR phosphatase, pNPP absorbance. inhibition, % at 13.3 µM. hit rate 0.52% among 290,000. AID 1654; in the data active = inhibition above about 50%
BoNT F protease – inhibitors of Botulinum neurotoxin F light chain protease | hit rate 0.22% among 360,000 | inhibition, % at 10 µM | AID 588497 | Multiplex microsphere protease cleavage assay, flow cytometry; in the data active = inhibition above about 35%, passing the limit was not always enough; inconclusive = no clear call, values can overlap the other calls; also: plate controls were buffer without enzyme for full effect and enzyme alone for no effect
MazF activator – MazEF (E. coli) toxin RNase activation | hit rate 0.32% among 350,000 | FAM/BHQ RNA-DNA oligo cleavage fluorescence, 5 h | AID 504720 | P0AE70 | activation, % at 20 µM; in the data active = activation above about 50%
Active calls of the source: *; ? = inconclusive; . = no result given. Rule as the data show it, unless noted: active = inhibition above about 30%; inconclusive = no clear call, values can overlap the other calls; inactive = below that.

SMILES | Autofluor counter | Anthrax LF prot | BoNT A protease | VHR inh abs | BoNT F protease | MazF activator
CC(=O)Nc1ccc(C=C(C#N)c2ccc(C)cc2)cc1 | 3719 | -5 | 0 | . | 4 | 2
COc1ccc(CNC(=O)CN2C(=O)NC(C)(c3cccc(Br)c3)C2=O)cc1 (stereo not drawn) | 3901 | 8 | -1 | -13 | 28 | 3
CC(=O)n1cc([C@H]2C=C(C(=O)N3CCN(Cc4ccc5c(c4)OCO5)CC3)O[C@@H](OCCCCO)C2)c2ccccc21 | 2890 | -1 | 0 | 16 | -13 | 5
COCCCC1CCN(C(=O)C2CCC(=O)N(CC3CCCCC3)C2)CC1 (stereo not drawn) | 5930 | 1 | 2 | 13 | 3 | 0
Cn1c(=O)oc2cc(S(=O)(=O)NCc3ccccc3)ccc21 | 9133 | -3 | 2 | 51* | -8 | -1
Clc1ccccc1-c1nnc2sc(-c3ccco3)nn12 | 23775* | 1 | -2 | 30 | -2 | 8
CCCC(=O)Nc1c2c(nn1-c1ccc(OC)cc1)CS(=O)(=O)C2 | 19921* | -2 | 0 | 0 | 1 | 4
COc1ccc(Cn2c(O)c(C=Nc3ccc(O)cc3)c3ccccc3c2=O)cc1 | 10878 | 3 | 2 | -32 | -5 | -7
COc1ccc(C2=NN(C(=O)CSC3=NN4CCCC(=O)N=C4S3)C(c3cccc(OC)c3OC)C2)cc1 (stereo not drawn) | 6017 | -5 | 0 | 6 | -12 | 3
Cc1ccc2[nH]c(=O)c(-c3nc4ccccn4c3NCc3ccco3)cc2c1 | 16211* | -1 | 0 | 19 | -4 | 4
COC(=O)C(NC(=O)c1ccccc1)c1ccccc1 (stereo not drawn) | 25637* | 1 | -4 | 15 | -5 | 12
C[C@@H]1CN([C@@H](C)CO)C(=O)c2cc(Br)cnc2O[C@H]1CN(C)C(=O)Cc1ccccn1 | 3623 | -3 | 0 | . | -5 | 6
Cc1nc(NCc2ccccc2)[nH]c(=O)c1CCC(C)C | 24000* | 0 | -1 | -20 | 0 | 6
COc1ccc(NC(=O)NNC(=O)CCc2ccc(O)c(O)c2)cc1OC | ? | 1 | 0 | 31 | -10 | 8
O=C(N/C(=C/c1ccc(F)cc1)C(=O)N1CCOCC1)c1ccccc1 | 30895* | ? | ? | 25 | ? | 3
CCC(C)n1c(SCC(=O)Nc2ccccc2C(F)(F)F)nc2ccsc2c1=O (stereo not drawn) | 21867* | -2 | 1 | 14 | 0 | -5
COc1cc(/C=N/NC(=O)c2ccccc2NS(=O)(=O)c2cccs2)ccc1O | 5770 | 1 | -1 | . | -5 | 8
COC(=O)C1=C(C)OC(N)=C(C#N)C1c1cc(OC)c(OCC(N)=O)cc1Cl (stereo not drawn) | 23456* | 1 | ? | 26 | -4 | -1
CCN(c1cccc(C)c1)S(=O)(=O)c1cccc(C(=O)O)c1 | 23200* | 0 | 2 | 0 | 0 | 7
O=C(c1cc2ccccc2o1)N1CCN(c2ncccn2)CC1 | 3775 | 3 | 1 | . | -1 | 11
CCCn1c(CC)nc([N+](=O)[O-])c1Sc1ncn[nH]1 | 2906 | 3 | 0 | . | -5 | -11
Cc1ccc(C(=O)Nc2ccccc2C(=O)N2CC(C)OC(C)C2)cc1 (stereo not drawn) | 4037 | -2 | 0 | . | -5 | 12
O=C(OCc1nc2ccccc2[nH]1)C12CC3CC(CC(C3)C1)C2 | 17109* | -5 | -4 | 19 | -11 | 3
CN(C)S(=O)(=O)c1ccc(S(=O)(=O)N(CC(=O)Nc2ccccc2)Cc2ccco2)cc1 | 2480 | 1 | 0 | 10 | -3 | 1
CC(C)(C)NC(=O)CN(C(=O)CCN1CCCc2ccccc21)C(C)(C)C | 20626* | 6 | 13 | 0 | -6 | 10
SMILES | Autofluor counter | Anthrax LF prot | BoNT A protease | VHR inh abs | BoNT F protease | MazF activator
Cc1noc(C)c1C(=O)Nc1sc2c(c1C(N)=O)CCC2 | 10966 | -5 | 0 | -8 | 8 | 28
COc1cccc(-c2nc(CS(=O)(=O)CC(=O)NCCCN3C(C)CCCC3C)c(C)o2)c1 (stereo not drawn) | 6191 | -5 | -1 | 57* | 8 | 10
COc1ccccc1/C=C/C1=NC(=C\C=C/c2ccccc2)/C(=O)O1 | 3554 | 7 | 29 | -17 | 58* | -15
CCN(CC)C(=O)C1CCCN(Cc2ccccc2C(F)(F)F)C1 (stereo not drawn) | 23390* | -2 | 0 | -20 | 0 | 4
CC(=O)Nc1ccc(S(=O)(=O)C(C#N)c2nc3ccccc3nc2NCCCO)cc1 (stereo not drawn) | 3438 | -3 | 2 | 3 | -2 | 3
COc1ccc2oc(C(=O)CCC(=O)O)c(N)c2c1 | 6091 | 4 | -1 | -8 | -11 | -3
CN(c1ccccc1C(=O)Nc1ccc2c(c1)OCCO2)S(C)(=O)=O | 6096 | 1 | 0 | 22 | -9 | 9
Cc1nn2c(-c3ccc(Cl)cc3)nnc2s1 | 23339* | -2 | 0 | -11 | -2 | 3
COc1cccc(CN(C)C(=O)c2ccc(COc3ccc(Cl)cc3)cc2)c1OC | 3867 | -18 | 0 | 58* | -3 | -8
Cn1c(SCC(=O)c2ccccc2)nnc1-c1ccc(O)cc1 | 20320* | 1 | 1 | 15 | 3 | 10
CCC1CCCCN1S(=O)(=O)c1ccccc1[N+](=O)[O-] (stereo not drawn) | 2483 | -1 | 0 | 11 | -5 | 12
Nc1nc(CN2CCN(c3ccccc3F)CC2)nc(Nc2ccccc2)n1 | 16781* | -1 | -2 | 25 | -6 | -12
COc1ccccc1CN(C)C(=O)c1ccc(COc2ccccc2)cc1 | 3549 | -4 | 0 | 1 | -5 | 2
CCOC(=O)c1c(C)[nH]c(C(=O)OCC(=O)Nc2cc(Cl)ccc2OC)c1C | 16877* | -5 | -3 | 4 | -5 | 6
COc1cc(/C=C2\SC(=S)N(CC(=O)NC(C)(C)C)C2=O)cc(OC)c1OC | 2604 | 8 | 17 | 22 | 3 | -5
C/C(N)=C(/C#N)C(=O)COC(=O)COc1ccc(Cl)cc1C | 21745* | -3 | 0 | -5 | 2 | 3
CCCN(CCC)C1Sc2ccc(C(=O)OC)cc2NC1=O (stereo not drawn) | 19484* | -1 | 1 | 41 | 1 | 2
Cn1c(=O)c2c(nc(NCc3ccco3)n2CCc2ccccc2)n(C)c1=O | 2986 | -2 | 1 | -22 | -3 | -9
CCOC(=O)c1cc(CC)sc1NC(=O)C1CC1 | 9851 | -2 | -1 | 3 | -8 | -1
CN(C)c1ccc(N=Cc2ccco2)cc1 | 20149* | -10 | 8 | -13 | -23 | 8
CCOC(=O)CCC(=O)NCc1ccc2c(c1)cc(C)n2C | 18146* | 21 | 15 | -5 | 12 | 1
CC1CCN(S(=O)(=O)c2ccc(NC(=O)Cn3nnc(-c4ccccc4)n3)cc2)CC1 | 19646* | -10 | 1 | 32 | 0 | 2

From PubChem
